According to PubChem BioAssay:
Calls of active or inactive are those of the source.

System: not listed separately
Assay: CREB reporter modulators under forskolin, primary screen, cell-based, PC12, CRE-LacZ reporter, forskolin-stimulated (AID 1146);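 also: PC12 cells with 6xCRE LacZ reporter stimulated by forskolin 10 µM; beta-galactosidase reporter signal reflecting CREB driven transcription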
Settings: luminescence, 4.5 h, higher = more signal, called active from +8 up or from −8 down
With CCCC=C(CCC)[C@@H](NC(=O)Cc1ccccc1)c1ccc(C(=O)OC)cc1 the z-score was 0.545 (inactive).
With COc1ccc([Si](C)(C)[C@@H]2[C@@H](CCO)O[C@]3(C(=O)N(Cc4ccccc4)c4ccc(N5CCCCC5=O)cc43)[C@H]2C)cc1 the z-score was -0.94 (inactive).
With COc1ccc(CCNC(=O)[C@@H]2c3ccccc3C(=O)N(Cc3ccccc3)[C@H]2c2ccc(CO)cc2)cc1 the z-score was -1.15 (inactive).
With O=C(CS)NCCCCCNC(=O)[C@@H]1C[C@@H]2C(=O)N3CCC[C@H]3C(=O)N2[C@@H]1c1ccc(O)cc1 the z-score was -0.862 (inactive).
For COC(=O)[C@]1(Cc2ccccc2CN=[N+]=[N-])N=C(c2ccc(OCCCO)cc2)O[C@@H]1c1ccccc1, the z-score was 0.56 (inactive).
In the case of COc1ccc([Si](C)(C)[C@@H]2[C@@H](CC(=O)N(CCO)Cc3ccccc3)O[C@]3(C(=O)N(Cc4ccc(N5CCOC5=O)cc4)c4ccccc43)[C@H]2C)cc1, the z-score is reported as 0.331 (inactive).
For [N-]=[N+]=NCc1ccccc1C[C@]1(C(=O)NCCN2CCOCC2)N=C(c2ccc(OCCCO)cc2)O[C@H]1c1ccccc1, the z-score was -0.838 (inactive).
With COC(=O)[C@H]1N=C(c2ccc(OCCCO)cc2)O[C@H]1c1ccccc1CN=[N+]=[N-] the z-score was -0.785 (inactive).

Target: Streptavidin (Streptomyces avidinii) (UniProt P22629)
Sequence (P22629 whole entry, looked up): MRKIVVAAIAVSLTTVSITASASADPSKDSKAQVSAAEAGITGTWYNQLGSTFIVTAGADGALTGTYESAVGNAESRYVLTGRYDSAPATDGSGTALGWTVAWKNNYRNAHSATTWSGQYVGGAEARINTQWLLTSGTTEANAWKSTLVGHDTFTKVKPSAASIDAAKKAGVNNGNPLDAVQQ
Assay: streptavidin binders on small-molecule microarray, primary screen, artefact control for SMM compound annotation, biophysical, 635/667 nm fluorescence (AID 1147);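 also: signal reflects streptavidin binding to arrayed compounds as a control protein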
Settings: streptavidin binding, higher = more signal
Compound CC(C)[Si](C#C[Si](C(C)C)(C(C)C)C(C)C)(O[C@H](C)c1cn(Cc2cccc(Cl)c2)nn1)C(C)C has a composite z-score of 0.534.
For CC(C)(C)OC(=O)CC[C@]1(C(=O)N2CCCCC2)N=C(c2ccc(OCCCO)cc2)O[C@H]1c1ccccc1CN=[N+]=[N-], the composite z-score was 0.835.
For CCOC(=O)C[C@H]1[C@H](OC(=O)Cc2ccc3c(c2)OCO3)[C@@H](NC(=O)c2ccccc2)c2cc(OCCCO)ccc2N1C(=O)c1ccc2ccccc2n1, the composite z-score was 0.965.
CC(C)CCC[C@@H](C)[C@H]1CC[C@@]2(C)C3=C(CC[C@]12C)[C@@]1(C)CC[C@H](OC(=O)c2ccc(N)cc2)C(C)(C)C1CC3 (some centres undefined) gave a composite z-score of 0.143.
With C=CCC(OC(C)=O)[C@@H]1[C@@H](N(Cc2cccc3ccccc23)C(=O)c2ccc(C)cc2)c2cc(OCCCO)ccc2N1C(=O)c1ccc2ccccc2c1 (some centres undefined) the composite z-score was 0.128.
Compound COC(=O)C(CC#Cc1ccc2c(c1)[C@]1(C(=O)N2)[C@H](c2ccccc2OCCO)N2[C@H](c3ccccc3)[C@H](c3ccccc3)OC(=O)[C@H]2[C@@H]1C(=O)Nc1nc2ccccc2s1)C(=O)OC has a composite z-score of 0.762.
C=CCOC(=O)[C@@H]1[C@H]2C(=O)O[C@H](c3ccccc3)[C@H](c3ccccc3)N2[C@H](c2ccc(OCCOC(=O)[C@@H]3C[C@@H]4C(=O)N5CCC[C@H]5C(=O)N4[C@@H]3c3cccc(OCCO)c3)cc2)[C@@]12C(=O)Nc1ccc(I)cc12 showed a composite z-score of 0.161.
Work on COc1ccc(C(=O)Nc2ccc(CN3C(=O)[C@]4(O[C@H](CCn5cc([C@H](O)c6ccccc6)nn5)[C@@H]([Si](C)(C)c5ccc(OC)cc5)[C@@H]4C)c4ccccc43)cc2)cc1 yielded a composite z-score of -0.19.
CN(C)C(=O)[C@@]1(CCC(=O)OC(C)(C)C)N=C(c2ccc(OCCCO)cc2)O[C@H]1c1ccccc1N=[N+]=[N-] showed a composite z-score of 1.6.
For COCCOC(=O)N1C(=O)[C@@]2(c3cc(C#CCCO)ccc31)[C@H](C(=O)NC[C@H](O)c1ccccc1)[C@H]1C(=O)O[C@H](c3ccccc3)[C@H](c3ccccc3)N1[C@@H]2c1ccccc1OCCO, the composite z-score was 0.562.
Work on COc1ccc([Si](C)(C)[C@H]2[C@H](CCO)O[C@@]3(C(=O)N(Cc4cccc(N5CCOC5=O)c4)c4ccccc43)[C@@H]2C)cc1 yielded a composite z-score of 0.71.
CN(C)CCCC[C@@H]1NC(=O)[C@H]2C[C@@H](C(=O)NCCCCCCNC(=O)CS)[C@@H](c3ccc(O)cc3)N2C1=O showed a composite z-score of -1.05.
CC(C)=CCCC(C)=CC(O)C1C=CC2C(=O)N(c3ccccc3)C(=O)C2N1Nc1ccc([N+](=O)[O-])cc1 (centres undefined) showed a composite z-score of 2.06.
In the case of COC(=O)[C@@]1(Cc2ccc(OC)cc2)[C@H]2c3cc(C(=O)N(C)C)n(Cc4cc(F)c(F)c(F)c4)c3C[C@H]2CN1C(=O)c1ccccc1, the composite z-score is reported as 1.63.
With COCCOC(=O)N1C(=O)[C@@]2(c3cc(C#CCC(C(=O)OC)C(=O)OC)ccc31)[C@H](C(=O)N1CCCCCCC1)[C@H]1C(=O)O[C@H](c3ccccc3)[C@H](c3ccccc3)N1[C@@H]2c1ccc(O)cc1 the composite z-score was 1.22.
With [N-]=[N+]=Nc1ccccc1[C@H]1OC(c2ccc(OCCCO)cc2)=N[C@@]1(Cc1ccccc1)C(=O)NCc1ccccc1 the composite z-score was 0.501.
